# From PMC4336329 (PLoS ONE, 2015)
# About 14,000 (4.5%) of roughly 310,000 compounds showed an effect of 50% or more. Effects have a minus sign here. This is one part of a sample in which strong results are shown more often than they occur.
# Target: human ether-à-go-go-related gene (hERG) potassium channel (human, UniProt Q12809)
# Test: primary screen, population patch clamp on CHO cells stably expressing hERG; higher = less effect of the substance
# 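Note: peak tail current of the secondary pulse compared with the same well before compound.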
# human ether-à-go-go-related gene (hERG) potassium channel, sequence (Q12809 whole entry, looked up): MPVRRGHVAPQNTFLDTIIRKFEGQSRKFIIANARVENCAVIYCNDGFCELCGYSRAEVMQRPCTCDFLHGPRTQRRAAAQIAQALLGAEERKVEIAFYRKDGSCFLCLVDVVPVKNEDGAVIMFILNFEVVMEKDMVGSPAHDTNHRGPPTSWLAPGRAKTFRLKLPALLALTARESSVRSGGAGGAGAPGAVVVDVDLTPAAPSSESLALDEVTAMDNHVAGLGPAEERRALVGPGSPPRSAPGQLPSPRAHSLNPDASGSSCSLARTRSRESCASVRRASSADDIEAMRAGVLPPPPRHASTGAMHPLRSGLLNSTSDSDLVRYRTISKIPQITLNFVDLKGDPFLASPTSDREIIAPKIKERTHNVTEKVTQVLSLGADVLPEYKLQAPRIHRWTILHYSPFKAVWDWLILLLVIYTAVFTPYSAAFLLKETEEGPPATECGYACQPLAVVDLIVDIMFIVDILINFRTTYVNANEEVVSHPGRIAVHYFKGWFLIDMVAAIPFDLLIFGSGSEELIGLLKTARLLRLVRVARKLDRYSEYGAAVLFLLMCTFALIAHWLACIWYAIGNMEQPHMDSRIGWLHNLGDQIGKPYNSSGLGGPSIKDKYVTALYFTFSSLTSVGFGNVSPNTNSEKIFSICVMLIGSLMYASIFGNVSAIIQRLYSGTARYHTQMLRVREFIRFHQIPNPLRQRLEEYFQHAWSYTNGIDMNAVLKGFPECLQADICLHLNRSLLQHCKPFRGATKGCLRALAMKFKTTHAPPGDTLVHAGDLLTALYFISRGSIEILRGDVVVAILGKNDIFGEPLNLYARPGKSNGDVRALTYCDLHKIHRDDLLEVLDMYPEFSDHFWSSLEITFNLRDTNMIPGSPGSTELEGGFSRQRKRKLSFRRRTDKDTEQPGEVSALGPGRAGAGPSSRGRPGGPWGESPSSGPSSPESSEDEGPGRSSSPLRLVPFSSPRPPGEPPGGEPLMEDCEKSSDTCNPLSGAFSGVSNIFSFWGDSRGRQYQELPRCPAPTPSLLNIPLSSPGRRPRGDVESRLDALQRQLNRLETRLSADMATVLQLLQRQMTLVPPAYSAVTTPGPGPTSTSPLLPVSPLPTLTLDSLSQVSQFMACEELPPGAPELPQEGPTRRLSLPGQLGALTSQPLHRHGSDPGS
row,SMILES,"hERG current change (%, negative = inhibition) at 10uM [%]"
1,CC1=C(C(=O)Nc2ccc(C(=O)NCCCN3CCCCC3)cc2)SCCO1,-24.8
2,Cc1oc(-c2ccccc2F)nc1CN1CCC(C(=O)NCc2ccco2)CC1,-38
3,COc1ccc(C2(CNS(=O)(=O)c3ccccc3)CCOCC2)cc1,-4.62
4,CCN(CC)c1ccc(C=O)c(OC)c1,-9.16
5,COc1ccc(NC(=O)CN2CCN(CC(=O)Nc3ccc(OC)c(OC)c3)CC2)cc1,-74.6
6,O=C(Nc1ccccc1Sc1ccccc1)c1ccc(F)cc1,-7.65
7,Cn1ccnc1C(O)c1cc(C(C)(C)C)c(O)c(C(C)(C)C)c1 (stereo not drawn),-37.3
8,O=C(CCNC(=O)c1ccc(Br)cc1)Nc1cccc(S(=O)(=O)N2CCCCC2)c1,-36.1
9,CCOc1ccc(CN(C)C(=O)NNC(=O)c2ccc(C)cc2)cc1OC,16.8
10,O=C(c1ccc2nccnc2c1)N1CCCC(N2CCN(c3ccc(F)cc3)CC2)C1 (stereo not drawn),-9.66
11,COc1ccc(-n2cc(-c3ccccc3)c3c(NCCOCCO)ncnc32)cc1,-42.9
12,CCN1CC(CN(C)Cc2nc(-c3cccs3)no2)CC1=O (stereo not drawn),3.65
13,NC(=O)c1ccccc1NC(=O)Nc1cccc(Cl)c1,-8.62
14,Br.CCCCCCCCn1ccc(=N)cc1,-27
15,NC(=O)c1ccc(Oc2ncc(C(F)(F)F)cc2Cl)cc1,-3.77
16,CCCCCCn1c(SCC(=O)c2ccccc2)nc2c1c(=O)[nH]c(=O)n2C,-26
17,COc1cc(CNCCN(C)C)ccc1OCc1c(F)cccc1Cl.Cl,-19.6
18,CCOc1ccc(Nc2oc(-c3ccco3)nc2C#N)cc1,-1.69
19,COc1ccc(N2CC(C)Cn3c2nc2c3c(=O)[nH]c(=O)n2C)cc1 (stereo not drawn),-24.3
20,COCc1c(C(=O)Nc2nc(C)cs2)oc2ccccc12,-2.57
21,Br.Cc1ccccc1OCC(=O)NN1Cc2ccccc2C1=N,-0.416
22,Cc1cc(C)nc(NC(=O)c2ccc(C)c(C)c2)n1,18
23,O=C(c1ccc2c(c1)N(Cc1ccccc1)CCS2)N1CCC2(CC1)OCCO2,-56.1
24,COc1ccc(C(=O)NCCC2=CCCCC2)cc1OC1CCN(C(C)C)CC1,-78.1

row,SMILES,"hERG current change (%, negative = inhibition) at 10uM [%]"
1,CC(C)(C)OC(=O)N1CCC(c2c(C(=O)N3CCN(C(=O)c4ccco4)CC3)cnn2-c2cccc(Cl)c2)CC1,-65.6
2,O=C(NC(=S)Nc1cc(Cl)ccc1N1CCOCC1)c1ccc(-c2cccc(Cl)c2)o1,8.91
3,CC(C)(C)NC(=O)/C(=C\c1ccccc1F)NC(=O)c1ccc([N+](=O)[O-])cc1,-35.3
4,O=C(OCC(=O)N1CCCc2ccccc21)c1ccc(Cl)nc1,-3.94
5,O=[N+]([O-])c1cc(S(=O)(=O)N2CCOCC2)ccc1OCc1cccc(Cl)c1,1.31
6,CCOC(=O)C1CCN(C(=O)C(C)c2ccc([N+](=O)[O-])cc2)CC1 (stereo not drawn),-21.4
7,Cn1c(=O)cc(SCC(=O)NCCC2=CCCCC2)c2cc(Cl)ccc21,5.01
8,COc1ccc(N2CCN(C(=O)C3CCN(C(=O)c4ccc([N+](=O)[O-])cc4)CC3)CC2)cc1,-69
9,C/C(=N\NC(=O)c1ccccc1O)c1ccc(NC(=O)c2ccccc2)cc1,15.3
10,Br.CCCCCCCCCCCCn1ccc(=N)cc1,-60.2
11,O=S(=O)(c1ccc(Cl)cc1)c1nc(-c2ccccc2F)oc1NCCCN1CCOCC1,-10.4
12,Cn1c(O)c(C=NC2CCN(Cc3ccccc3)CC2)c(=O)n(C)c1=O,-20.4
13,COCCN(C(=O)c1cccc(N2C(=O)CCC2=O)c1)c1nc(-c2ccc([N+](=O)[O-])cc2)cs1,-50.2
14,Cc1ccc(O)c(C(CC(=O)NC(C)C)c2ccccc2)c1 (stereo not drawn),6.85
15,CN(Cc1nccs1)C(=O)C1CCC(=O)N(CCc2cccc(F)c2)C1 (stereo not drawn),-12.4
16,CN(C)c1cccc(NC2=CC(=[N+]3CCOCC3)CC(C)(C)C2)c1.[I-],-65.6
17,O=C(N/N=C/c1ccncc1)C1CC1(c1ccccc1)c1ccccc1 (stereo not drawn),-24.9
18,O=C(O)CCn1cc(/C=C2\SC(=S)NC2=O)c(-c2ccccc2)n1,21.8
19,C/C(=N\Nc1ccc([N+](=O)[O-])cc1)c1ccc(O)cc1,-1.55
20,O=C(O)[C@@H]1CCCN(S(=O)(=O)c2cccc3cccnc23)C1,11.6
21,C=CCOc1ccccc1CN1CCCCCC1,-18.9
22,Cn1c(CO)cnc1SCc1ccc(F)cc1,18.2
23,O=C(CSc1nnc2ccccn12)NC(=O)NC1CCCC1,13.4
24,COc1cc(CNc2ccccc2)c([N+](=O)[O-])cc1OC.O=C(O)C(=O)O,-3.72

row,SMILES,"hERG current change (%, negative = inhibition) at 10uM [%]"
1,Cc1c(Cl)c([N+](=O)[O-])nn1Cc1ccc(C(=O)N/N=C\c2cc(Cl)ccc2O)o1,14.9
2,O=C(NCc1ccccn1)c1ccc(Cl)c(S(=O)(=O)N2CCCCCC2)c1,-64.5
3,CC(NC(=S)NCCc1ccccc1)C(c1cccs1)N1CCN(Cc2ccccc2)CC1 (stereo not drawn),-41.3
4,COc1ccc(CN2CCN(CCCc3ccccc3)C(CCO)C2)c(O)c1 (stereo not drawn),-83.1
5,CCN(CC)Cc1c(O)ccc2c(=O)c(-c3ccccc3)coc12.Cl,-1.91
6,O=C(CCN1CCN(C/C=C/c2ccccc2)CC1)Nc1ccccc1F.O=C(O)C(=O)O,-75.1
7,Cc1cccc(NC(=O)c2ccc3nc(N4CCOCC4)sc3c2)c1C,-34.7
8,CCOC(=O)c1c(C)noc1CP(=O)(c1ccccc1)c1ccccc1,-6.61
9,COc1ccc(-c2cc3ccccc3n2CC(O)CN2CCN(CCO)CC2)cc1 (stereo not drawn),-29.9
10,O=C1NC(=S)N/C1=C/c1cccn1-c1ccc([N+](=O)[O-])cc1,12.8
11,CN(C)CCN(C(=O)C1=COCCO1)c1nc2ccc(F)cc2s1.Cl,-73
12,CCCCn1c(SCc2nnc(-c3ccccc3)o2)nc2c1c(=O)n(C)c(=O)n2C,-56
13,Cl.Oc1ccccc1Nc1nc(NCC2CCCO2)c2ccccc2n1 (stereo not drawn),-67.5
14,COc1ccc(NC(=O)CN2CCN(S(=O)(=O)c3ccc(Br)cc3)CC2)c(OC)c1,19.8
15,O=C(Nc1cccc(C(F)(F)F)c1)c1cc[n+]([O-])cc1,21.2
16,Cc1cc(C)c(NC(=O)Cn2cc3c(n2)CCCC3)c(C)c1,10.4
17,NC(=O)c1oc2ccccc2c1NC(=O)c1nc2ccccc2s1,6.28
18,Nc1nc(CN2CCN(c3ccccc3F)CC2)nc(Nc2ccccc2)n1,-57.1
19,CC(Nc1ncnc2ccccc12)c1ccccc1 (stereo not drawn),5.95
20,COc1cccc(NC(=O)c2sc3ncn(CC(=O)N4CCN(c5ccccn5)CC4)c(=O)c3c2C)c1,-0.877
21,O=[N+]([O-])c1ccc2[nH]nc(-c3ccccc3)c2c1,9.26
22,CCOC(=O)c1sc(Nc2ccc(Br)cc2)nc1C,13.7
23,Cc1ccc(C)c(NC(=S)N2CCN(Cc3ccccc3)CC2)c1,11.2
24,C/C(=N/NC(=O)CN1CCN(S(=O)(=O)c2ccc(C)cc2)CC1)c1ccco1,-53.7

row,SMILES,"hERG current change (%, negative = inhibition) at 10uM [%]"
1,C/C(=N\NC(=O)c1nc2ccccn2c1C)c1cc2ccccc2o1,-63
2,CSCCC(NC(=O)COc1ccccc1)C(=O)OCC(=O)c1cc2ccccc2o1 (stereo not drawn),8.62
3,O=C(NCCCN1CCCC1)Nc1ccccc1[N+](=O)[O-],18.1
4,COC(=O)c1c(NC(=O)C2(C)Cc3ccccc3C(=O)O2)sc2c1CCCC2 (stereo not drawn),12.7
5,CCOc1ccccc1NC(=O)CSc1nc2ccccc2c(=O)n1CC1CCCO1 (stereo not drawn),-68
6,CCOC(=O)C1=C(C)NC(=O)CC1c1ccccc1 (stereo not drawn),-0.777
7,CSc1ccc(CN2CCCC(CNC(=O)c3ccc(F)cc3)C2)cc1 (stereo not drawn),-70.8
8,Cc1ccc(S(=O)(=O)/C(C#N)=C/c2c(Oc3ccc(Cl)cc3)nc3c(C)cccn3c2=O)cc1,19.3
9,CC1CCN(C(=O)C2CCN(CCCc3ccccc3)CC2)CC1.O=C(O)C(=O)O,-62.3
10,CC(=O)Nc1nc(NC(=O)/C=C/c2ccccc2)n(-c2ccccc2)n1,-1.34
11,CCCNC(=O)OC[C@H]1O[C@H](CCO/N=C/C[C@@H]2C=C[C@H](OC(C)=O)[C@@H](COC(C)=O)O2)C=C[C@@H]1Oc1ccc(OC)cc1,-59.7
12,c1cncc(-c2nc3ccccc3s2)c1,2.39
13,COc1ccc(NC(=S)N2CCN(C(=O)c3ccco3)CC2)cc1,-6.29
14,O=C(CCCN1C(=O)/C(=C\c2cccs2)SC1=S)Nc1cccc(C(=O)O)c1,9.57
15,O=C(NCSc1ccnc(SCNC(=O)c2ccccc2)n1)c1ccccc1,-28
16,Cc1cccc(OCC(=O)N2CCN(C(=O)c3ccco3)CC2)c1,-6.95
17,CN(C)CCCNCCCCNC(=O)/C=N/O,0.266
18,Cc1ccc(S(=O)(=O)N(C)c2ccccc2)cc1,-11.8
19,Nc1c(C(=O)O)cnc2nc(N3CCOCC3)nn12,21.7
20,Nc1c(C(=O)NCCN2CCOCC2)c2nc3ccccc3nc2n1CCc1ccccc1F,-27.2
21,CC1CCCCC1NC(=O)c1cn(C)c2ccc(S(=O)(=O)N3CCCC3)cc2c1=O (stereo not drawn),-0.37
